Results filed as inconclusive are left out. Entries that show only a call come without a potency. Active and inactive are the calls of the source. The call rests on the fitted dose curve.

The assay is described as follows: Primary qHTS for Huh7 cytotoxicity: counterscreen for inhibitors of MERS-S pseudotyped particle cell entry (AID 1479147). As to conditions: cell viability read-out; series mostly up to 57.1 µM. In general terms: In qHTS, concentration-response curves come from the screen itself.
Take `Cc1ccc(N(CC2=NCCN2)c2cccc(O)c2)cc1`: the Potency result is “inactive”.
With `CCc1oc2ccccc2c1C(=O)c1cc(Br)c(O)c(Br)c1`, the Potency entry is “inactive”.
With `CC(=O)OCC(=O)Nc1cc(C#N)cc(NC(=O)COC(C)=O)c1Cl` the entry was “inactive”.
Turning to `O=C(OCc1ccccc1)c1ccc(O)cc1`, the Potency entry is “inactive”.
Turning to `COC1=C(OC)C(=O)C(CCCCCCCCCCO)=C(C)C1=O`, the Potency result is “inactive”.
Next, `CCCC(=O)O[C@]1(C(=O)CC)CC[C@H]2[C@@H]3CCC4=CC(=O)CC[C@]4(C)[C@H]3[C@@H](O)C[C@@]21C`: “inactive”; `CC(=O)OCC(=O)NCCCOc1cccc(CN2CCCCC2)c1`: “inactive”.
Consider `CCN(CC)CCOC(=O)C(Cc1cccc2ccccc12)CC1CCCO1` (stereo not drawn), for which the Potency entry is “inactive”.
Next, `CN(C)CC[C@@H](c1ccc(Cl)cc1)c1ccccn1`: “inactive”.
As for `Cn1cc(C(=O)[C@@H]2CCc3nc[nH]c3C2)c2ccccc21`, the Potency entry is “inactive”.
Next, `CCCCCCCCCCCCOS(=O)(=O)O`: “inactive”.
With `CCOC(=O)c1ccc(OC(=O)CCCCCN=C(N)N)cc1` the entry was “inactive”; with `O=c1oc2c(O)c(O)cc3c(=O)oc4c(O)c(O)cc1c4c23`, “inactive”.
Consider `CCCCCCOC(=O)NC(=N)c1ccc(NCc2nc3cc(C(=O)N(CCC(=O)OCC)c4ccccn4)ccc3n2C)cc1`, for which the Potency entry is “inactive”.
Regarding `CCOC(=O)[C@H](CCc1ccccc1)N[C@@H](C)C(=O)N(CC(=O)O)C1Cc2ccccc2C1`, the Potency result was “inactive”.
With `C1CCN2C[C@@H]3C[C@@H](CN4CCCC[C@@H]34)[C@H]2C1` the entry was “inactive”.
Next, `CCN(CC)CCOc1ccccc1C(=O)CCc1ccccc1`: “inactive”; `Cc1c(-c2ccccc2)oc2c(C(=O)OCCN3CCCCC3)cccc2c1=O`: “inactive”.

For the origin of these results see PubChem BioAssay (NCATS).
